Results as given in PubChem BioAssay (EPA / NIEHS).
Results filed as inconclusive are left out. The source made the active and inactive calls. The calls were made as follows, unless noted: active = hit-call score of the fitted dose curve at least 0.9, where 1 is the maximum; inconclusive = response in the unintended direction; inactive = score below 0.9.

Assays:
[1] = read-out: X-box binding protein 1 (XBP1), XBP1 (gene 7494); experiment: LTEA_HepaRG_XBP1: Life Technologies and Expression Analysis (LTEA) Assay for X-box binding protein 1 (XBP1) using HepaRG (AID 2283540; active = hit-call score of the fitted dose curve at least 0.9, where 1 is the maximum; inactive = score below 0.9); details: mRNA level, 48 h; actives raise or lower the signal
Summary of the method: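 Transcript levels of XBP1, measured by qRT-PCR and normalised to three housekeeping genes, were fitted bidirectionally relative to 0.5% DMSO controls. Human HepaRG cells received eight-point half-log dilutions from 100 uM for 48 h.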

[2] = LTEA_HepaRG_LDH_cytotoxicity: Cytotoxicity Assessment in the Life Technologies and Expression Analysis (LTEA) Assay (AID 2283563)
Summary of the method: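 Cells were thawed and plated for 48 h. Medium was then replaced with serum-free induction medium. Chemicals (8 half-log points, maximum 100 uM, 0.5% DMSO) were added in duplicate for 48 h, after which spent medium was assayed for LDH.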

[3] = TOX21_p53_BLA_p2_viability: Viability Assessment in the Tox21 HCT-116 p53 Agonism Beta-lactamase Assay, Phase 2 (AID 2283591);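 also: compound exposure lasted 16 h at 37 °C; actives lower the ATP signal meaning cytotoxicity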
Summary of the method: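 HCT-116 p53-bla cells (4000/well) rested 5 h at 37C, then received compounds in DMSO (217-fold dilution) for 16 h at 37C, 5% CO2. After the CCF4 read, CellTiter-Glo was added; ATP luminescence was read after 30 min at room temperature.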

[4] = molecular target: Cellular tumor antigen p53 (Homo sapiens) (UniProt P04637); experiment: TOX21_p53_BLA_p3_ratio: Tox21 HCT-116 p53 Agonism Beta-lactamase Assay, Ratio, Phase 3 (AID 2283596)
Summary of the method: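 Cells were seeded at 4000/well, rested 5 h at 37C, then dosed with DMSO compound solutions (217-fold dilution) for 16 h. CCF4-AM substrate was loaded for 2 h at room temperature, and the 460/530 nm emission ratio was fitted for gain of signal versus DMSO.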

[5] = TOX21_p53_BLA_p4_viability: Viability Assessment in the Tox21 HCT-116 p53 Agonism Beta-lactamase Assay, Phase 4 (AID 2283597);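 also: hits lower the luminescence signal meaning cytotoxicity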
Summary of the method: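 Readout: ATP luminescence (CellTiter-Glo), measured 30 min after reagent addition at RT. The reagent followed a 2 h CCF4-AM incubation, and the cells had been exposed to compound for 16 h at 37C.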

[6] = molecular target: Cellular tumor antigen p53 (Homo sapiens) (UniProt P04637); experiment: TOX21_p53_BLA_p4_ratio: Tox21 HCT-116 p53 Agonism Beta-lactamase Assay, Ratio, Phase 4 (AID 2283601)
Summary of the method: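 HCT116 cells carrying an inducible beta-lactamase reporter were plated at 4000 cells/well, rested 5 h, then exposed to compounds in DMSO (217-fold dilution) for 16 h at 37C. CCF4-AM substrate was loaded 2 h at room temperature; 460/530 nm emission ratio scored gain-of-signal versus DMSO.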

[7] = Tanguay_ZF_120hpf_MORT_legacy: (Legacy) Oregon State University Tanguay Lab 120 Hour Post-fertilization zebrafish Assay for Mortality (AID 2283633)
Summary of the method: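 5D WT zebrafish, chorion removed 4 hpf; 1 embryo/well from 6 hpf; static exposure to 120 hpf, 28C, dark, sealed. Final DMSO 0.64%. Readout: binary mortality, brightfield, 24 + 120 hpf; DMSO as negative control.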

[8] = Tanguay_ZF_120hpf_YSE_legacy: (Legacy) Oregon State University Tanguay Lab 120 Hour Post-fertilization zebrafish Assay for Yolk Sac Edema (AID 2283634);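 as to AC50: actives raise the incidence of yolk sac edema above the DMSO baseline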
Summary of the method: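 Dechorionate (pronase, 4 hpf) → place one 6 hpf embryo per well → static compound exposure, sealed and foil-covered, 28C, to 120 hpf → record yolk sac edema as present or absent. Final DMSO 0.64%.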

[9] = Tanguay_ZF_120hpf_AXIS_legacy: (Legacy) Oregon State University Tanguay Lab 120 Hour Post-fertilization zebrafish Assay for Body Axis Malformation (AID 2283635)
Summary of the method: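 Chorion is removed with pronase at 4 hpf, then single 6 hpf embryos are dosed (final DMSO 0.64%) and held statically at 28C in sealed, foil-covered plates. At 120 hpf body axis malformation is recorded as present or absent.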

[10] = Tanguay_ZF_120hpf_SNOU_legacy: (Legacy) Oregon State University Tanguay Lab 120 Hour Post-fertilization zebrafish Assay for Snout Malformation (AID 2283637)
Summary of the method: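 Dechorionated zebrafish, individually housed from 6 hpf in covered, sealed wells at 28C with 0.64% DMSO vehicle, were examined at 120 hpf for snout malformation. Responses were binary and analysed positive-direction relative to DMSO.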

[11] = Tanguay_ZF_120hpf_JAW_legacy: (Legacy) Oregon State University Tanguay Lab 120 Hour Post-fertilization zebrafish Assay for Jaw Malformation (AID 2283638)
Summary of the method: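 Steps: dechorionate 4 hpf embryos (pronase); plate 1/well at 6 hpf; add test chemical, 0.64% DMSO final; seal, cover, hold at 28C statically to 120 hpf; score jaw defect presence/absence microscopically. Dead embryos not scored.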

[12] = Tanguay_ZF_120hpf_OTIC_legacy: (Legacy) Oregon State University Tanguay Lab 120 Hour Post-fertilization zebrafish Assay for Otic Vesicle Malformation (AID 2283639)
Summary of the method: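 Statically exposed wild-type 5D zebrafish embryos, kept sealed and dark at 28C through 120 hours post fertilization, were examined by brightfield microscopy for otic vesicle defects. Responses were recorded as present or absent and analysed relative to DMSO.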

[13] = Tanguay_ZF_120hpf_BRAI_legacy: (Legacy) Oregon State University Tanguay Lab 120 Hour Post-fertilization zebrafish Assay for Brain Malformation (AID 2283641)
Summary of the method: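 Wild-type 5D larvae, static waterborne exposure to 120 hpf, 28C, 0.64% v/v DMSO. Brightfield scoring of brain defects, binary; dead embryos excluded. Positive ctrl 5uM trimethyltin chloride.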

[14] = molecular target: Cellular tumor antigen p53 (Homo sapiens) (UniProt P04637); experiment: TOX21_p53_BLA_p2_ratio: Tox21 HCT-116 p53 Agonism Beta-lactamase Assay, Ratio, Phase 2 (AID 2283592)
Summary of the method: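 Plated HCT116 p53-bla cells (4000/well) received compound after 5 h, then 16 h at 37C/5% CO2. CCF4-AM added, 2 h RT. Ratio of 460 to 530 nm emission taken as the p53 reporter signal.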

[15] = molecular target: Cellular tumor antigen p53 (Homo sapiens) (UniProt P04637); experiment: TOX21_p53_BLA_p5_ratio: Tox21 HCT-116 p53 Agonism Beta-lactamase Assay, Ratio, Phase 5 (AID 2283599)
Summary of the method: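 HCT-116 cells carrying a p53-inducible beta-lactamase reporter were seeded at 4000 cells/well and dosed after 5 h with compound in DMSO (217-fold dilution). After 16 h at 37C, CCF4-AM substrate was added for 2 h, and the 460/530 nm emission ratio was scored as gain-of-signal versus DMSO.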

[16] = TOX21_p53_BLA_p5_viability: Viability Assessment in the Tox21 HCT-116 p53 Agonism Beta-lactamase Assay, Phase 5 (AID 2283600)
Summary of the method: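 Workflow: seed 4000 cells per well, wait 5 h, add compounds (DMSO, 217-fold dilution), incubate 16 h, load CCF4-AM 2 h, add CellTiter-Glo, read luminescence after 30 min.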

[17] = Tanguay_ZF_120hpf_EYE_legacy: (Legacy) Oregon State University Tanguay Lab 120 Hour Post-fertilization zebrafish Assay for Eye Malformation (AID 2283636);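 also: binary presence or absence of eye malformation scored by brightfield in 120 hpf larvae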
Summary of the method: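 Static waterborne exposure of dechorionated zebrafish embryos (strain Tropical 5D), 6 to 120 hpf, sealed plates at 28C, 0.64% DMSO vehicle. Eye malformation is scored as a binary endpoint, with gain of signal analysed relative to DMSO.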

[18] = Tanguay_ZF_120hpf_PE_legacy: (Legacy) Oregon State University Tanguay Lab 120 Hour Post-fertilization zebrafish Assay for Pericardial Edema (AID 2283640)
Summary of the method: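 Embryos from wild-type 5D adults were staged, then dosed in 0.64% DMSO. They were kept sealed in the dark at 28C until 120 hpf. Pericardial edema was then recorded as present or absent.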

[19] = TOX21_p53_BLA_p3_viability: Viability Assessment in the Tox21 HCT-116 p53 Agonism Beta-lactamase Assay, Phase 3 (AID 2283593);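 also: cells exposed to compound for 16 h before reading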
Summary of the method: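 HCT-116 cells (4000/well) rested 5 h at 37C, then got DMSO compounds by pin tool (217-fold dilution) for 16 h at 37C, 5% CO2. After the bla read, CellTiter-Glo was added and luminescence read at 30 min, room temperature.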

Measured: AC50

Chain of Cellular tumor antigen p53 (Homo sapiens) (P04637 whole entry, looked up): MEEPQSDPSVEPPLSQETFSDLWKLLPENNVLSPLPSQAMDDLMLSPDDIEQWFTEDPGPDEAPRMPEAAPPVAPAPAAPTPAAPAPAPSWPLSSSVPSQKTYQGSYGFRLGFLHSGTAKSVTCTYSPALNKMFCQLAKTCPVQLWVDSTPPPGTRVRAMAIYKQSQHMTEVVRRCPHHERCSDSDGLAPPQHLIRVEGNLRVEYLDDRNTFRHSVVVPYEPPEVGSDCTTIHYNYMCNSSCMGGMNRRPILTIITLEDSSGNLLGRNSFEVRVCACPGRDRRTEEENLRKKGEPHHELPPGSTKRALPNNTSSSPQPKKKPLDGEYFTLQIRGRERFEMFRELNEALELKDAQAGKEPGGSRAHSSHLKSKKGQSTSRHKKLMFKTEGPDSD

CCNP(=S)(OC)O/C(C)=C/C(=O)OC(C)C (stereo unspecified)
inactive: [1] | [2] | [3] | [4] | [5] | [6] | [7] | [8] | [9] | [10] | [11] | [12] | [13]

COc1cc(Cl)c(OC)cc1Cl
inactive: [1] | [2] | [14] | [4] | [15] | [7] | [8] | [9] | [10] | [11] | [12] | [13]

CN=C=S
active: [1] 17.3 µM
inactive: [2] | [3] | [14] | [4] | [5] | [16] | [6] | [7] | [8] | [9] | [12] | [13]

CN/C(=N\[N+](=O)[O-])NCc1cnc(Cl)s1
inactive: [1] | [2] | [3] | [14] | [5] | [16] | [6] | [7] | [8] | [9] | [17] | [10] | [11] | [12] | [13]

CCC(C)n1c(=O)[nH]c(C)c(Br)c1=O (stereo unspecified)
inactive: [2] | [3] | [14] | [16] | [7] | [8] | [10] | [12] | [18] | [13]
active: [1] 30.5 µM

CNC(=O)Oc1cccc2ccccc12
inactive: [1] | [2] | [14] | [19] | [4] | [5] | [16] | [6] | [7] | [8] | [9] | [10] | [11] | [12] | [18] | [13]

Cc1cc(C)nc(Nc2ccccc2)n1
inactive: [1] | [2] | [3] | [14] | [4] | [5] | [16] | [7] | [8] | [10] | [11] | [12] | [18] | [13]

C=CCOC(=O)C(C)(C)OC(=O)c1cc(-n2c(=O)cc(C(F)(F)F)n(C)c2=O)ccc1Cl
inactive: [1] | [2] | [3] | [14] | [4] | [5] | [16] | [6] | [7] | [8] | [9] | [10] | [11] | [13]

CCCC(=NOCC)C1=C(O)CC(CC(C)SCC)CC1=O (stereo unspecified)
inactive: [1] | [2] | [14] | [4] | [5] | [7] | [8] | [9] | [17] | [10] | [11] | [12] | [18] | [13]

Cc1cnc(C2=NC(C)(C(C)C)C(=O)N2)c(C(=O)O)c1 (stereo unspecified)
inactive: [1] | [2] | [5] | [16] | [7] | [8] | [9] | [10] | [11] | [12] | [18] | [13]

N#Cc1c(Cl)cccc1Cl
inactive: [1] | [2] | [4] | [6] | [7] | [8] | [9] | [10] | [11] | [12] | [13]

CNC(=O)N(C)c1nnc(C(C)(C)C)s1
inactive: [1] | [2] | [3] | [14] | [4] | [5] | [16] | [6] | [7] | [10] | [11] | [12] | [18] | [13]

COC(=O)NC(=S)Nc1ccccc1NC(=S)NC(=O)OC
inactive: [1] | [2] | [3] | [14] | [16] | [6] | [7] | [9] | [11] | [12]
active: [8] 47.7 µM | [10] 50.3 µM

CCSC(=O)N1CCCCCC1
inactive: [1] | [2] | [3] | [19] | [4] | [16] | [7] | [8] | [9] | [17] | [10] | [11] | [12] | [13]

CCOc1nc(C(Cl)(Cl)Cl)ns1
active: [1] 0.83 µM
inactive: [2] | [14] | [19] | [5] | [15] | [16] | [6] | [7] | [8] | [9] | [10] | [11] | [13]

CCOc1cc(C(C)(C)C)ccc1C1COC(c2c(F)cccc2F)=N1 (stereo unspecified)
inactive: [1] | [2] | [7] | [8] | [9] | [10] | [11] | [18] | [13]

O=C(O)c1c(Cl)ccc2cc(Cl)cnc12
inactive: [1] | [2] | [7] | [8] | [9] | [17] | [10] | [11] | [12]

CC(C)C1(C)N=C(c2ncccc2C(=O)O)NC1=O (stereo unspecified)
inactive: [1] | [2] | [14] | [4] | [5] | [16] | [6] | [7] | [8] | [9] | [17] | [10] | [11] | [12] | [13]

N#CN=C1SCCN1Cc1ccc(Cl)nc1
inactive: [1] | [2] | [19] | [4] | [15] | [6] | [7] | [8] | [9] | [10] | [11] | [12] | [18] | [13]
